Most compounds without a hit are left out; they make up all but 7.5% or so of the library.
Rab9 prom act: Rab9 promoter activation. Huh7 Rab9 promoter-luciferase reporter, luminescence, 24 h. Potency, µM (doses to about 9.22 µM), without a hit: at the highest dose activation, negative = inhibition, most hits filed as activators. 320,000 tested, 2.8% active. AID 485297; further: % of control where 0% means no effect; nearly all actives have a fitted effect of over 60% in size
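Luciferase signal after 10 min detection reagent at ambient indicates Rab9 promoter upregulation; stably transfected Huh7 cells were treated 24 h with compound in DMSO at 37 °C, 5% CO2.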
FLuc counter: firefly luciferase modulation, counter-screen for miR-21 project; 360,000 tested, 6.9% active; purified FLuc, Km substrates, luminescence inhibition; AID 588342; Potency, µM (doses to about 57.5 µM), for the others: at the top dose activity change, negative = inhibition, actives largely listed as inhibitors;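 further: plate controls were vehicle for no effect and reference inhibitor for full effect; nearly all actives have a fitted effect of over 55% in size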
Target sequence (P08659 whole entry, looked up): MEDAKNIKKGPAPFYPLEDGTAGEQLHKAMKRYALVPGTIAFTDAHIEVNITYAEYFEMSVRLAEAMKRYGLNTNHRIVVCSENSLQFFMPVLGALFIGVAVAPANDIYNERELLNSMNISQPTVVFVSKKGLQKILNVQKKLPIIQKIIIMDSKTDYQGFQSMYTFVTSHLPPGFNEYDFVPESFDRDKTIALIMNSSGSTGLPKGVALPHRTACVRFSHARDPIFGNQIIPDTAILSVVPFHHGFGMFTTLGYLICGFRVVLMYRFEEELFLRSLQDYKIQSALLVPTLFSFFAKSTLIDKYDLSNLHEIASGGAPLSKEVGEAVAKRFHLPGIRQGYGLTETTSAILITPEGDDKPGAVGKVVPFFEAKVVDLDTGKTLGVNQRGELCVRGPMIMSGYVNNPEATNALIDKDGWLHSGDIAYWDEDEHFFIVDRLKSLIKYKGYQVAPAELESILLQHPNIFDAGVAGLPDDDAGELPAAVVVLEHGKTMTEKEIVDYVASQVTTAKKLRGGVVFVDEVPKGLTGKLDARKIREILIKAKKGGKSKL
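Purified P. pyralis luciferase (10nM final) with 10uM D-luciferin and 10uM ATP (Km levels) in 50mM Tris acetate pH 7.5, 10mM Mg acetate, 0.01% Tween-20, 0.05% BSA; qHTS 6-point titration, ~60 µM downward; luminescence read.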
NPC1 promoter act: NPC1 promoter activation; Potency, µM (titrated, usually from 9.22 µM), without a hit: top-dose activation, hits mostly activators; 320,000 tested, 2.4% active; Huh7 NPC1 promoter luciferase reporter, 24 h; AID 485313; further: % of control where 0% means no effect; nearly all actives have a fitted effect of over 60% in size
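Stable NPC1-promoter luciferase Huh7 line; cpd (DMSO) 24 h, 37 °C, 5% CO2; Amplite luciferase reagent 10 min RT; luminescence readout. qHTS format.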
SMN2 splice enh: increases expression of the SMN2 splice variant; HEK293 SMN2-luciferase splicing reporter, luminescence, 30-36 h; 210,000 tested, 2.8% active; Potency, µM (series often up to 46.1 µM), for the others: at the top dose activity change, positive = activation, most hits filed as activators; AID 1458; further: % of control where 0% means no effect; nearly all actives have a fitted effect of over 55% in size
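HEK293 cells carry an SMN2 minigene-luciferase reporter in which exon 7 inclusion puts luciferase in frame. Cells were seeded at 2000 cells/well, attached for 10-12 hours, then exposed to compounds for 30-36 hours at 37C before ONE-Glo luminescence.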
ELG1 genotoxic: genotoxicity induction in ELG1-luciferase HEK293T cells. 330,000 tested, 1.3% active. HEK293T ELG1-luciferase reporter, luminescence, 16 h. Potency, µM (series often up to 46 µM), for inactives: at the highest dose activity change, positive = activation, hits mostly activators. AID 504466; further: % of control where 0% means no effect; nearly all actives have a fitted effect of over 60% in size
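Luminescence read-out: rising ELG1-luciferase signal, reflecting elevated ELG1 protein under genetic stress, flags genotoxic compounds. Cells were treated for 16 hr at 37 °C before ONE-Glo detection.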
Numbers without * were called inactive; [ ] = another dose, or the depositor's remark. The call rests on the fitted dose curve; in most records, active means well fitted curve in the direction sought with a large enough effect; inconclusive means small, poorly fitted or top-dose-only effect, or another doubt; inactive means no such curve, though single readings can be large; an effect the other way counts as inactive or inconclusive. Potency means the concentration at half of the fitted maximal effect.

`CCN1C[C@]2(C)CC[C@H](O)[C@@]34[C@@H]5C[C@@H]6[C@@H](OC)C[C@@](O)(C5[C@H]6O)[C@@H](C[C@@H]23)[C@@H]14` gave SMN2 splice enh -12%.
For O=C(O)Cn1cc(/C=C2\C(=O)NC(=O)N(Cc3ccco3)C2=O)c2ccccc21 the results were Rab9 prom act -2%, FLuc counter 17µM*, NPC1 promoter act -2%, SMN2 splice enh 0% and ELG1 genotoxic -14%.
Screening c1ccc2sc(NC3=NCCN3)nc2c1 returned Rab9 prom act inconclusive, FLuc counter inconclusive, NPC1 promoter act inconclusive, SMN2 splice enh inconclusive and ELG1 genotoxic -4%.
NC(=O)c1ncn(C2OC(CO)C(O)C2O)n1 (stereo not drawn) was read as SMN2 splice enh 16µM*.
CC(C)c1ccc(-n2c(O)c(/C=N/NC(=O)c3ccccc3O)c(=O)[nH]c2=S)cc1 was read as Rab9 prom act 2%, FLuc counter 27µM*, NPC1 promoter act 5% and ELG1 genotoxic 0%.
`CCCN1CCC[C@@H]2Cc3n[nH]cc3C[C@H]21` gave SMN2 splice enh -11%.
Screening O=C(NNc1c(F)c(F)cc(F)c1F)c1cc2ccccc2oc1=O returned Rab9 prom act 3.2µM*, FLuc counter inconclusive, NPC1 promoter act inconclusive, SMN2 splice enh 22% and ELG1 genotoxic inconclusive.
Screening O=C(N/N=C/c1c(O)n(C2CC2)c(=S)[nH]c1=O)c1ccccc1O returned Rab9 prom act inconclusive, FLuc counter 15µM*, NPC1 promoter act inconclusive, SMN2 splice enh inconclusive and ELG1 genotoxic 11%.
Screening CCCCC(CC)COC(=O)c1ccc(C(=O)OCC(CC)CCCC)c(C(=O)OCC(CC)CCCC)c1 (stereo not drawn) returned SMN2 splice enh -11%.
Screening CN(C)NC(=O)CCC(=O)O returned SMN2 splice enh 12%.
Screening O=P(O)(O)c1ccccc1OCCOCCOCCOCCOc1ccccc1P(=O)(O)O returned Rab9 prom act 3.5µM*, FLuc counter inconclusive, NPC1 promoter act 4µM*, SMN2 splice enh 24% and ELG1 genotoxic -6%.
`CC(Cc1ccccc1)NC(=O)c1ccc(N)cc1` (stereo not drawn) gave Rab9 prom act 3.5µM*, FLuc counter 21µM*, NPC1 promoter act 3.2µM* and ELG1 genotoxic inconclusive.
Nn1cnnc1 was read as SMN2 splice enh 0%.
Screening FC(F)(F)c1ccc(Cl)cc1 returned SMN2 splice enh 22%.
`Cc1ccc(-c2nn(Cc3ccccc3)cc2C=O)cc1C` gave Rab9 prom act 23%, FLuc counter 27µM*, NPC1 promoter act 17%, SMN2 splice enh 6% and ELG1 genotoxic 1%.
COc1ccc(-c2cc(=O)c3cc(OCC(=O)OC(C)C)ccc3o2)cc1 was read as FLuc counter 1.9µM* and SMN2 splice enh 14%.
Screening NC(=O)c1cn(C2OC(CO)C(O)C2O)c2ncnc(N)c12 (stereo not drawn) returned Rab9 prom act -37%, FLuc counter 11%, NPC1 promoter act -33%, SMN2 splice enh -108% and ELG1 genotoxic -18%.
For Cc1c(C(=O)N2CCOCC2)sc2nc(-c3ccccc3)cn12 the results were Rab9 prom act 2.5µM*, FLuc counter 17µM*, NPC1 promoter act 4µM*, SMN2 splice enh inconclusive and ELG1 genotoxic inconclusive.
`O=C(Oc1ccc(Cl)c2ccccc12)N1CCCCC1` gave Rab9 prom act 5%, FLuc counter 17µM*, NPC1 promoter act 12%, SMN2 splice enh 2% and ELG1 genotoxic inconclusive.
For COc1ccc(-c2cc(=NCC(=O)O)c3ccccc3o2)cc1 the results were Rab9 prom act 14%[1.84 µM], FLuc counter -13%, NPC1 promoter act 24% and ELG1 genotoxic inconclusive.
O=C(CSc1nnc(NC(=O)c2cccc(F)c2)s1)NCc1ccco1 was read as Rab9 prom act inconclusive, FLuc counter 3.4µM*, NPC1 promoter act inconclusive and ELG1 genotoxic 26%.
Screening CN1CCN(C(=O)COc2ccc(-c3nc4ccccc4s3)cc2)CC1 returned Rab9 prom act 0.32µM*, FLuc counter 0.15µM*, NPC1 promoter act 0.63µM*, SMN2 splice enh 4µM* and ELG1 genotoxic inconclusive.
For CCC(Oc1cc(Cl)ccc1Cl)C(=O)N1CCC2(CC1)OCCO2 (stereo not drawn) the results were Rab9 prom act 1.8µM*, FLuc counter 11µM*, NPC1 promoter act 0.89µM* and ELG1 genotoxic inconclusive.
Screening CN(C)c1ccc(NC(=O)Oc2ccccc2)cc1 returned Rab9 prom act 11%, FLuc counter 3µM*, NPC1 promoter act 1%, SMN2 splice enh -2% and ELG1 genotoxic inconclusive.
CC(C)(C)c1ccc(C(=O)NC(=S)Nn2cnnc2)cc1 was read as Rab9 prom act 23%, FLuc counter 19µM*, NPC1 promoter act 20% and ELG1 genotoxic 1%.
Clc1cccc(C(Cl)(Cl)Cl)n1 was read as SMN2 splice enh -4%.
For N#Cc1ccc(CN2CCC3(CC2)CCN(C(=O)Oc2ccccc2)CC3)cc1 the results were SMN2 splice enh -36%.
For CCN(CC)c1ccc(C=C2C(=O)NC(=S)NC2=O)cc1 the results were Rab9 prom act -9%, FLuc counter 19µM*, NPC1 promoter act -5% and ELG1 genotoxic inconclusive.
For O=C(Nc1ccc(Cl)cc1)OC1CN2CCC1CC2 (stereo not drawn) the results were Rab9 prom act inconclusive, FLuc counter 15µM*, NPC1 promoter act inconclusive and ELG1 genotoxic inconclusive.
CN(C)CCCNc1c2c(nc3ccc(Cl)cc13)CCCC2 was read as SMN2 splice enh -4%[9.22 µM].
For CC[C@@]1(O)CC(O)c2c(cc3c(c2O)C(=O)c2c(O)ccc(O)c2C3=O)C1C(=O)OC (stereo partly drawn) the results were SMN2 splice enh -10%.
`CCOc1ccc(C(=O)N2CCC(c3noc(-c4ccc(S(=O)(=O)N5CCCC5)cc4)n3)CC2)cc1` gave FLuc counter 1% and SMN2 splice enh -54%.
Screening CC(=O)Nc1ccccc1C(=O)OCC(=O)c1ccc2c(c1)OCCO2 returned Rab9 prom act 3.5µM*, FLuc counter 0.76µM*, NPC1 promoter act inconclusive and ELG1 genotoxic 11%.

Source: PubChem (National Center for Advancing Translational Sciences (NCATS))
